Laboratory results published in PubChem BioAssay (EPA / NIEHS).
Calls of active or inactive are those of the source. The calls were made as follows: active = hit-call score of the fitted dose curve at least 0.9, where 1 is the maximum; inactive = score below 0.9.

How the values were obtained:
[1] = CCTE_Padilla_ZF_Score.Spine: CCTE's 144 Hour Post-fertilization zebrafish Assay Score for Spine Malformation, Padilla Lab (AID 2284407)
How it was run: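 Spine malformation scored at 6 dpf by two independent blinded observers under stereomicroscope, after static sealed exposure from 6–8 hpf at 26C in Hanks' solution with rinse on 5 dpf. Positive-direction fit against DMSO control.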

[2] = CCTE_Padilla_ZF_Score.Swim_bladder: CCTE's 144 Hour Post-fertilization zebrafish Assay Score for Swim Bladder Malformation, Padilla Lab (AID 2284408)
How it was run: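 Swim bladder inflation scored at 6 dpf by two blinded observers under a stereo microscope. Exposure ran from 6–8 hpf in sealed wells of 10% Hanks' at 26C, with rinsing at 5 dpf; DMSO served as baseline.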

[3] = CCTE_Padilla_ZF_Score.Position: CCTE's 144 Hour Post-fertilization zebrafish Assay Score for Position, Padilla Lab (AID 2284409)
How it was run: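 Wild-type zebrafish embryos (with chorions) exposed singly from 6–8 hpf in sealed wells of Hanks' solution at 26C, rinsed at 5 dpf. At 6 dpf, blinded assessors scored abnormal water-column position by brightfield stereomicroscopy, relative to DMSO.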

[4] = CCTE_Padilla_ZF_Score.Living: CCTE's 144 Hour Post-fertilization zebrafish Assay Score for Viability, Padilla Lab (AID 2284410);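 also: larval death at 6 dpf judged by absent heartbeat or coagulation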
How it was run: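 Mortality at 6 dpf, judged as absent heartbeat or coagulation by two blinded observers, after sealed static exposure beginning at 6–8 hpf at 26C. Larvae were rinsed free of chemical at 5 dpf, and activity was fitted relative to DMSO.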

[5] = CCTE_Padilla_ZF_Score.General: CCTE's 144 Hour Post-fertilization zebrafish Assay Score for General Malformation, Padilla Lab (AID 2284411)
How it was run: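 Malformation, death and hatching were scored at 6 dpf by two blinded observers under a stereo microscope. Embryos were dosed singly from 6-8 hpf in sealed plates of 10% Hanks' at 26C and rinsed on 5 dpf; DMSO baseline.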

[6] = CCTE_Padilla_ZF_Score.Blood_pooling: CCTE's 144 Hour Post-fertilization zebrafish Assay Score for Blood Pooling, Padilla Lab (AID 2284415)
How it was run: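 Blood pooling was scored at 6 dpf under a stereo microscope by two blinded assessors, fitted upward against DMSO. Single embryos were dosed at 6–8 hpf in 10% Hanks', kept sealed at 26C (14:10 h cycle) and rinsed at 5 dpf.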

[7] = CCTE_Padilla_ZF_Score.Any: CCTE's 144 Hour Post-fertilization zebrafish Assay Score for Any Mortality or Malformation, Padilla Lab (AID 2284416)
How it was run: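 Wild-type zebrafish embryos with chorions, one per well in 10% Hanks' from 6–8 hpf, dosed in sealed plates at 26 C, 14:10 h light:dark; rinsed at 5 dpf; blinded scoring at 6 dpf for death or malformation, versus DMSO.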

[8] = CCTE_Padilla_ZF_Score.Tail: CCTE's 144 Hour Post-fertilization zebrafish Assay Score for Tail Malformation, Padilla Lab (AID 2284414)
How it was run: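 Tail malformations were scored at 6 dpf by two blinded assessors under a stereo microscope. Chorionated embryos had been exposed from 6-8 hpf in sealed wells of 10% Hanks' at 26 C, then rinsed free of chemical at 5 dpf.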

Measured: AC50

NCC(F)(F)C(F)(F)C(F)(F)C(F)(F)C(F)(F)C(F)(F)F
active: [5] 75.3 µM | [7] 75.3 µM
not listed: [8]
inactive: all other assays above

C=CC(=O)OCC(F)(F)C(F)(F)C(F)(F)C(F)(F)C(F)(F)C(F)(F)C(F)(F)C(F)F
active: [2] 102 µM
not listed: [8]
inactive: all other assays above

O=C(O)CCC(F)(F)C(F)(F)C(F)(F)F
active: [7] 77.1 µM
not listed: [8]
inactive: all other assays above

NCC(F)(F)C(F)(F)C(F)(F)C(F)(F)C(F)(F)C(F)(F)C(F)(F)C(F)(F)F
active: [4] 32.4 µM | [7] 32.9 µM
inactive: all other assays above

OCC(F)(F)C(F)(F)C(F)(F)CO
not listed: [8]
inactive: all other assays above

FC(F)(F)C(F)(F)C(F)(F)CC1CO1 (configuration not stated)
not listed: [8]
inactive: all other assays above

CN(C(=O)C(F)(F)C(F)(F)C(F)(F)F)[Si](C)(C)C
not listed: [8]
inactive: all other assays above

NC(=O)C(F)(F)C(F)(F)C(F)(F)C(F)(F)C(N)=O
not listed: [8]
inactive: all other assays above

NS(=O)(=O)C(F)(F)C(F)(F)C(F)(F)C(F)(F)C(F)(F)C(F)(F)F
active: [2] 2.66 µM | [3] 2.51 µM | [4] 4.62 µM | [5] 2.27 µM | [7] 1.81 µM
inactive: [1] | [6]

O=C(F)C1(F)C(F)(F)C(F)(F)C(F)(F)C(F)(F)C1(F)F
not listed: [8]
inactive: all other assays above

NC(=O)C(F)(F)C(F)(F)C(F)(F)C(F)(F)C(F)(F)C(F)(F)C(F)(F)F
not listed: [8]
inactive: all other assays above

OCC(F)(F)C(F)(F)C(F)(F)C(F)(F)C(F)(F)C(F)(F)C(F)(F)C(F)(F)CO
active: [2] 3.96 µM | [4] 22.2 µM | [5] 4.17 µM | [7] 5.84 µM
inactive: [1] | [3] | [6]

O=C(Cl)C(F)(F)C(F)(F)C(F)(F)C(F)(F)C(F)(F)C(F)(F)C(F)(F)F
active: [7] 86.8 µM
not listed: [8]
inactive: all other assays above
